From PubChem BioAssay AID1476 (National Center for Advancing Translational Sciences (NCATS), 2009)
Several values for one entry are separate records, joined by “and”; a condition that tells them apart may be missing. Equal values may be shown once. Screen size: about 200,000 compounds; about 4,500 (2.2%) were called active. Inconclusive results (about 12%) are left out. Only a selection was taken, and actives are over-represented in it overall. Where a structure was tested more than once in an assay, its records may differ in their call. Values without a mark were called inactive. The call rests on the fitted dose curve; in most records, active means well fitted inhibition curve with a large enough effect; inconclusive means small, poorly fitted or top-dose-only effect, or effect the other way; inactive means flat fitted curve, though single readings scatter.

What follows are compounds tested against Cruzipain (Trypanosoma cruzi) (UniProt P25779) (assay: qHTS Assay for Promiscuous and Specific Inhibitors of Cruzain (without detergent)). Conditions: purified cruzain, Z-FR-AMC fluorescence, no detergent.
Outline: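 Detergent-free condition (0.00005% Triton X-100) in acetate buffer pH 5.5 with DTT. 1.5 nM enzyme and compound were pre-mixed 15 min, then 2 uM Z-FR-AMC substrate added; reaction progress from fluorescence change between first and third reads (60 s).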
Further: nearly all actives have a fitted effect of over 40% in size.
Potency means the concentration at half of the fitted maximal effect.
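Wherever max response, negative = inhibition is given: plate controls were enzyme without inhibitor for no effect and buffer without enzyme for full effect.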

Cruzipain (Trypanosoma cruzi), sequence (P25779 123-467 limits assumed): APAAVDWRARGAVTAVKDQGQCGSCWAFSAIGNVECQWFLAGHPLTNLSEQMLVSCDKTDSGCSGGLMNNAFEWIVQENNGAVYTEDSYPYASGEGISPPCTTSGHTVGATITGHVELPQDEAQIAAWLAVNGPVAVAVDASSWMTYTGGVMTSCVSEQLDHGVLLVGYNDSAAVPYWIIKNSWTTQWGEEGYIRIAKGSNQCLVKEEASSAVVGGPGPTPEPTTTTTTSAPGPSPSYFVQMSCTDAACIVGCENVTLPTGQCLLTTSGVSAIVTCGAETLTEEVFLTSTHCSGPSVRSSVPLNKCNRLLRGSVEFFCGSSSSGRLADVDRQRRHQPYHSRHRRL

SMILES	max response, negative = inhibition [%]	Potency
O=C(Nc1ccccc1)c1nnsc1S(=O)(=O)c1ccc(Cl)cc1	-8.46	–
CCN(CCCNC(=O)c1cc2cc3cc(OC)ccc3nc2s1)c1ccccc1	0.913	–
COc1ccc(Cl)cc1NC(=O)CCC(=O)c1ccc(C)cc1	4.58	–
O=C(O)c1ccc(Cn2c(SCc3ccc(F)cc3)nc3ccncc32)cc1	2.53	–
CCC(=O)N1CCc2cc(Br)cc(S(=O)(=O)NCc3ccc(Cl)cc3)c21	5.32	–
Cc1cccc(-n2c(SCC(N)=O)nc3c(c2=O)C2(CCCCC2)Cc2ccccc2-3)c1	-0.318	–
O=C(c1ccc(CN2CCOCC2)cc1)N1CCN(c2ccccc2F)CC1	-4.12	–
CCn1c(=N)c(S(=O)(=O)c2ccc(F)cc2)cc2c(=O)n3ccccc3nc21	–	20 µM (active)
CCOc1ccc(NC(=O)CSc2ncnc3c2sc2ccccc23)cc1	-8.47	25.1 µM (active)
O=C(Nc1nnc(S(=O)(=O)N2CCCCCC2)s1)c1cccc(Br)c1	6.01	–
CCOC(=O)c1ccc(-c2ccc(/C=C(\C#N)C(=O)Nc3ccc(C)cc3)o2)cc1	-9.9	–
CCOc1ccc(S(=O)(=O)c2cn(Cc3ccccc3)c3ccc(OCC)cc3c2=O)cc1	-17.9	–
Cc1onc(-c2ccc(F)cc2F)c1C(=O)Nc1cccc(C(F)(F)F)c1	-6.18	–
O=C(COC(=O)/C(=C/c1cccs1)c1cccs1)NCc1ccccc1Cl	3.79	–
CCOC(=O)c1sc(=S)n(-c2cccc(OC)c2)c1N	-7.85	–
Cn1cc(/C=C/c2nc3ccccc3c(=O)n2-c2ccccc2)c2ccccc21	10.3	–
Cc1cc(C)c(NC(=O)Cn2c(SCC(=O)NCc3ccccc3)nc3ccccc32)c(C)c1	7.19	–
CCOc1ccc(Nc2nc3c(S(=O)(=O)c4cccc(Cl)c4)nnn3c3ccsc23)cc1	3.27	–
O=C(Cn1ncn2nc(-c3cccs3)cc2c1=O)NCc1cccc(Br)c1	-9.74	–
O=C1OC(/C=C/c2ccccc2)=NC/1=C/c1ccco1	–	3.16 µM (active)
O=C(Nc1nc2ccc(F)cc2s1)c1nc(SCc2ccccc2F)ncc1Cl	1.9	–
CCN(CC)S(=O)(=O)c1ccc2c(c1)nc(CN(C)C(=O)Nc1ccc(Cl)cc1)n2C	2.49	–

SMILES	max response, negative = inhibition [%]	Potency
CC(=O)c1c(O)c(C)c(O)c(Cc2c(O)c3c(c(C(=O)/C=C/c4ccccc4)c2O)OC(C)(C)C=C3)c1O	24.8	7.94 µM (active)
Cc1ccccc1NC(=O)Cn1c(=O)n(CC2CCC(C(=O)NCCc3ccccc3)CC2)c(=O)c2ccccc21 (centres undefined)	3.54	–
O=C(NC1=NCCS1)[C@H](Cc1ccccc1)N1C(=O)c2ccccc2C1=O	-18.4	–
CCOC(=O)c1c(NC(=O)c2cc(-c3ccc(Cl)cc3)on2)sc2c1CCCC2	3.1	–
COc1ccc(S(=O)(=O)N2CCCC(C(=O)Nc3ccc(NC(=O)c4ccccn4)cc3)C2)cc1 (centres undefined)	-11.4	–
COc1ccccc1CN1CCC(CNC(=O)c2cnn(-c3cccc(Cl)c3)c2C2CCN(C(=O)OC(C)(C)C)CC2)CC1	4.5	–
C=CCNc1nnc(SCC(=O)N2CCCCC2)c2ccccc12	–	20 µM (active)
COCCn1c(SCC(=O)Nc2ccc3c(c2)CCC3)nc2ccccc2c1=O	7.57	–
Cc1ccc(CCNC(=O)C2CCN(c3nnc(-n4cccc4CNc4ccc(C)cc4)s3)CC2)cc1	-8.42	–
O=C(Cn1c(=O)nc(-c2ccccc2)c2cc(Cl)ccc21)NCc1ccc(Cl)cc1	-1.57	–
COc1ccc(-c2nn(-c3ccccc3)cc2/C=N/Nc2ccccn2)cc1OC	18.4	–
COc1ccc(CN2CCn3ncc(C(=O)Nc4ccc(Cl)cc4Cl)c3C2=O)cc1	–	5.01 µM (active)
N#Cc1nc(N)nc(N(c2ccccc2)c2ccccc2)n1	–	1.58 µM (active)
CC1CCc2noc(NC(=O)c3ccc([N+](=O)[O-])cc3)c2C1 (centres undefined)	3.94	–
Cc1cc(N2CCN(S(=O)(=O)c3ccc(C)c(C)c3)CC2)c2ccccc2n1	1.17	–
CCN(CC)c1nn2c(=O)c(C(=O)NCCc3ccccc3)cnc2s1	-4.42	–
Cc1ccc2c(c1)N(C(=O)Nc1ccc(Br)cc1F)CCO2	5.17	–
c1ccc2sc(SCCSc3nc4ccccc4s3)nc2c1	-3.12	–
O=C1CCCN1CCCNc1ncnc2c1[nH]c1ccccc12	–	20 µM (active)
O=S(=O)(c1ccc2nc(N3CCN(c4cccc(Cl)c4)CC3)ccc2c1)N1CCCCC1	-14.3	–
CC(C)Nc1nnc(SCC(=O)c2c[nH]c3ccccc23)s1	-13.7	–
COc1ccc(N2C(=O)NC(NS(=O)(=O)c3ccc(Cl)cc3)(C(F)(F)F)C2=O)cc1 (centres undefined)	-4.66	–

SMILES	max response, negative = inhibition [%]	Potency
CNC(=O)/C(=C\C=C\c1ccccc1)NC(=O)c1ccc([N+](=O)[O-])cc1	1.75	–
COC(=O)C(NC(=O)c1ccc(OC)cc1)(Nc1ncc(S(=O)(=O)c2ccc([N+](=O)[O-])cc2)s1)C(F)(F)F (centres undefined)	-9.17	–
CCn1c(=O)cc(OCC(=O)Nc2cc(Cl)c(OC)cc2OC)c2ccccc21	0.57	–
CCOc1ccc(NC(=O)c2c(NC(=O)Cc3ccccc3)sc3c2CCC(C)C3)cc1 (centres undefined)	1.97	–
COc1ccccc1N1CCN(C(=O)c2cc(-c3ccc(Cl)c(Cl)c3)on2)CC1	–	25.1 µM (active)
COc1ccc(CNC(=O)c2cc3cccc(OC)c3oc2=O)cc1	-1.78	–
Cc1ccc(C)c(OCC(=O)Nc2sc3c(c2C#N)CCCC3)c1C	-0.311	–
O=C(NCc1ccccn1)c1cc(-c2ccccc2Cl)on1	-2.8	–
COc1cccc(C(=O)Nc2ccc3oc(-c4ccc5ccccc5c4)nc3c2)c1	–	12.6 µM (active)
Cn1c(=O)n(C)c2cc(NS(=O)(=O)c3ccc(F)cc3)ccc21	-10.1	–
Cc1ccccc1-c1nc(SCC(=O)N(C)c2ccccc2)c2c(=O)n(C)c(=O)n(C)c2n1	8.08	–
COc1ccc(/C=N/NC(=O)c2ccc(Cl)cc2)cc1COC(C)=O	7.25	–
Cc1ccc(-n2ncc3c(=O)n(Cc4cccc(C(F)(F)F)c4)cnc32)cc1C	6.16	–
Cc1ccc(OCC(=O)OCc2cc(=O)n3nc(C4CC4)sc3n2)cc1	-8.05	–
Cc1ccc(NS(=O)(=O)c2ccc3c(c2)CC(=O)N3)cc1Cl	–	15.8 µM (active)
Cc1ccc(Nc2nnc(SCC(=O)c3cc4ccccc4o3)s2)cc1C	–	15.8 µM (active)
Cc1ccc(C(=O)Nc2c(C(=O)NC(C)(C)C)oc3ccccc23)cc1	11.2	–
Cc1ccc(NC(=O)CSc2nnc3[nH]c(=O)cc(C)n23)cc1Cl	-3.39	–
CC1CCCN(c2csc3ccc(F)cc3c2=O)C1 (centres undefined)	1.1	–
O=C(Nc1nc(-c2ccncc2)cs1)C1COc2ccccc2O1 (centres undefined)	-4.88	–
CC(C)(C)C1C/C(=C/c2ccco2)C(=O)/C(=C/c2ccco2)C1 (centres undefined)	22.8	–
Cc1ccc(S(=O)(=O)c2c(COC(=O)c3cccc(Cl)c3)c(-c3ccccc3)nn2C)cc1	–	25.1 µM (active)

SMILES	max response, negative = inhibition [%]	Potency
O=C(CN1CCc2ccccc21)NC(c1ccccc1)c1ccccc1	–	25.1 µM (active)
Cc1noc2ncnc(NCc3ccccc3Cl)c12	-9.31	–
Cc1ccc(-c2nc(CS(=O)(=O)CC(=O)NCc3ccccc3Cl)c(C)o2)cc1	-2.75	–
CC(C)(C)n1nnnc1C(c1ccc2ncccc2c1)N1CCSCC1 (centres undefined)	–	7.94 µM (active)
Cc1cccc(NC(c2cccc(F)c2)c2ccc3ccc(C)nc3c2O)n1 (centres undefined)	9.47	–
O=C(Nc1ccccc1)/C(=C/c1ccc([N+](=O)[O-])cc1)NC(=O)c1ccccc1	–	10 µM (active)
CC(=O)Nc1ccc(S(=O)(=O)NCC2CCC(C(=O)NCCc3ccccc3)CC2)cc1 (centres undefined)	-2.5	–
COCCNc1ncnc2c1c(-c1ccccc1)cn2-c1ccc(C)c(Cl)c1	6.98	–
O=C(Nc1cccc([N+](=O)[O-])c1)c1ccc2c(c1)OCO2	4.82	–
O=C(NC1CCc2ccccc21)C12CN(Cc3ccccc3)CC1C(c1cccc([N+](=O)[O-])c1)=NO2 (centres undefined)	–	12.6 µM (active)
O=C(CN(c1ccc2c(c1)OCCO2)S(=O)(=O)c1ccccc1)Nc1ccc2c(c1)OCO2	–	12.6 µM (active)
CC(=C1C(=O)c2ccccc2C1=O)N1CCN(c2ccccn2)CC1	-6.99	–
CC(C)(C)c1ccc(OCC(=O)N2CCC(c3nc4ccccc4s3)CC2)cc1	-14.4	–
CCCS(=O)(=O)c1ncc(Cl)c(C(=O)Nc2scc(-c3ccccc3)c2C(=O)OCC)n1	-26.6	–
COc1ccccc1CSc1nc2ccccc2[nH]1	4.13	–
CSc1cccc(NC(=O)CN2C(=O)CCc3cc(S(=O)(=O)N4CCCCC4)ccc32)c1	-6.74	–
Cc1ccsc1C(=O)OCC(=O)c1cc2ccccc2o1	2.71	–
COc1ccc(OC(C)C(=O)NCCc2nc3ccccc3[nH]2)cc1 (centres undefined)	-6.55	–
CN(C)c1ccc(-n2cccc2/C=N/n2cnnc2)cc1	-10.4	–
Oc1c(Cl)cc(Cl)c(Cl)c1Cc1c(O)c(Cl)cc(Cl)c1Cl	-18.2	31.6 µM (active) and 25.1 µM (active)
